Assay outcomes from PubChem BioAssay.
An excerpt weighted towards active compounds, which were near 6.9% of everything screened.
Cy5 interf NS3h = counter-screen for HCV NS3 helicase inhibitors: fluorescence interference; Cy5-dT15 DNA with NS3h; actives lie on both sides; signal over control mean, under 1 quenches; AID 720488; actives 6% (n = 16,000); fluorescence interference ratio at 100 µM;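 active = compound fluorescence over control fluorescence at most 0.8, a quencher, or at least a set upper limit, an enhancer; inactive = ratio between 0.8 and the set upper limit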
NS3h inh CB = blocks HCV NS3 helicase binding to DNA | NS3h Cy5-dT15 DNA binding, fluorescence polarization | actives 1.6% (n = 16,000) | inhibition, % at 100 µM;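 active = inhibition above the average over every tested compound plus 3 SD, cut at about 40% in these data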
HCV NS3h conf = confirmation of hepatitis C virus NS3 helicase inhibitors. shares compounds with NS3h inh CB. NS3h binding to Cy5-dT15 DNA, fluorescence polarization. inhibition, % at 100 µM. actives 20% (n = 240). AID 720485;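 active = percent inhibition of 50% or more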
SSB FP counter = counter-screen for HCV NS3 helicase inhibitors: E. coli SSB binding; shares compounds with NS3h inh CB; E. coli SSB binding Cy5-dT15, fluorescence polarization; inhibition, % at 100 µM; actives 40% (n = 240);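 active = inhibition of at least 50%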;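 note: displacers lower Cy5 polarization so higher inhibition means more SSB displaced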
Target sequence (P0AGE0 whole entry, looked up): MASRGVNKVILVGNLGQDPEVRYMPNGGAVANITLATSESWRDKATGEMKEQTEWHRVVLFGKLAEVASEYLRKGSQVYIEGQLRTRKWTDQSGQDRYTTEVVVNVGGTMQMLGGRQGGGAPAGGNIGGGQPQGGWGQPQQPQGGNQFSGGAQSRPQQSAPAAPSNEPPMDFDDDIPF
Cy5 SSB fluor CB = counter-screen for HCV NS3 helicase inhibitors: fluorescence interference; actives 8% (n = 240); fluorescence interference ratio at 100 µM; shares compounds with NS3h inh CB; Cy5-dT15/E. coli SSB fluorescence interference; actives lie on both sides;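 active = fluorescence interference ratio at or above 1.2, signal boosting, or at or below 0.8, signal quenching; inactive = ratio between 0.8 and 1.2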;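 note: ratio of compound well signal to mean negative control signal so 1 means no effect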
Cy5 fluor confirm = Cy5 fluorescence interference, confirmation counter-screen | Cy5-dT15 DNA/NS3h fluorescence interference counterscreen | shares compounds with NS3h inh CB | fluorescence interference ratio at 100 µM, hits read low | actives 44% (n = 240);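 active = fluorescence interference ratio at or below 0.8 quencher or at or above a set limitenhancer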;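 note: ratio of compound fluorescence to mean of negative controls so 1 means no interference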
An asterisk follows results filed as active.

Results for O=C(O)CCN1C(=O)/C(=C/c2cn(-c3ccccc3)nc2-c2ccc(Br)cc2)SC1=S ?
Cy5 interf NS3h: 0.97; NS3h inh CB: 146*; HCV NS3h conf: 35; SSB FP counter: 25; Cy5 SSB fluor CB: 0.92; Cy5 fluor confirm: 0.87

How did CCn1c(-c2ccc(Cl)cc2)n[nH]c1=S do in these assays?
Cy5 interf NS3h: 1; NS3h inh CB: 0

What do the screens show for `COC(=O)c1ccccc1NC(=O)Cn1cnc([N+](=O)[O-])n1`?
Cy5 interf NS3h: 0.69*; NS3h inh CB: 7

Results for CCOC(=O)c1sc(NC(=O)c2cc3n(n2)C(C(F)(F)F)CC(c2ccc4c(c2)OCO4)N3)c(C(=O)OCC)c1C (stereo not given) ?
Cy5 interf NS3h: 1; NS3h inh CB: 2

How did COC(=O)C1=C(O)/C(=C/c2cccc(OC)c2O)N=C1C do in these assays?
Cy5 interf NS3h: 1; NS3h inh CB: -12

Results for CCOc1cc(/C=C2/SC(=S)N(C)C2=O)ccc1OCCOc1ccc(C(C)(C)C)cc1 ?
Cy5 interf NS3h: 1.1; NS3h inh CB: 9

How did O=C1NC(=O)N(c2ccc(Cl)cc2)C(=O)/C1=C\c1cccc(O)c1 do in these assays?
Cy5 interf NS3h: 0.99; NS3h inh CB: -2

What do the screens show for `CCOc1ccc2ccccc2c1C=C1C(=O)NC(=S)NC1=O`?
Cy5 interf NS3h: 0.89; NS3h inh CB: 44*; HCV NS3h conf: 19; SSB FP counter: 39; Cy5 SSB fluor CB: 0.94; Cy5 fluor confirm: 0.97

Results for CCC(=O)Nc1cccc2c1C(=O)c1ccccc1C2=O ?
Cy5 interf NS3h: 1.1; NS3h inh CB: 11

What do the screens show for `Cc1cccc(N2C(=O)C(=O)C(=C(O)c3ccccc3)C2c2ccccc2[N+](=O)[O-])c1` (stereo not given)?
Cy5 interf NS3h: 1.1; NS3h inh CB: 7

Results for COc1ccc(S(=O)(=O)Nc2ccc(Br)cc2C)cc1 ?
Cy5 interf NS3h: 1.1; NS3h inh CB: 18

How did CN(C)Cc1c(O)c[n+]([O-])c2ccccc12 do in these assays?
Cy5 interf NS3h: 1; NS3h inh CB: 4

Results for Cc1cccc(N2C(=O)c3ccc(-c4ccc5c(c4)C(=O)N(c4cccc(C)c4)C5=O)cc3C2=O)c1 ?
Cy5 interf NS3h: 1.1; NS3h inh CB: -2

Results for CCOc1ccc(N2C(=O)C=CC2=O)c([N+](=O)[O-])c1 ?
Cy5 interf NS3h: 0.97; NS3h inh CB: 64*; HCV NS3h conf: 47; SSB FP counter: 4; Cy5 SSB fluor CB: 0.97; Cy5 fluor confirm: 0.95

What do the screens show for `O=C(CN1C(=O)c2ccccc2C1=O)Nc1ccc(F)c(F)c1`?
Cy5 interf NS3h: 0.99; NS3h inh CB: 24

How did O=[N+]([O-])c1cc(C(F)(F)F)ccc1NCCCCNS(=O)(=O)c1ccccc1 do in these assays?
Cy5 interf NS3h: 0.83; NS3h inh CB: 18

How did O=C1C=CC(=O)N1c1cccc([N+](=O)[O-])c1 do in these assays?
Cy5 interf NS3h: 0.9; NS3h inh CB: 63*; HCV NS3h conf: 66*; SSB FP counter: 9; Cy5 SSB fluor CB: 0.99; Cy5 fluor confirm: 0.92

Results for COc1ccc(CNC(=O)C(=O)Nc2cc(C)cc(C)c2)cc1 ?
Cy5 interf NS3h: 1; NS3h inh CB: 8

Results for CCOC(=O)c1ccc(NC2=C(N3CCCCC3)C(=O)c3ccccc3C2=O)cc1 ?
Cy5 interf NS3h: 0.89; NS3h inh CB: -10

How did COc1ccc(NC(=O)/C(C#N)=C\c2ccc(-c3ccc(C(=O)O)c(Cl)c3)o2)cc1 do in these assays?
Cy5 interf NS3h: 1.1; NS3h inh CB: 59*; HCV NS3h conf: 7; SSB FP counter: 16; Cy5 SSB fluor CB: 0.88; Cy5 fluor confirm: 0.75*

How did CN(C)c1ccc(NC(=O)N2CCOCC2)cc1 do in these assays?
Cy5 interf NS3h: 2.1*; NS3h inh CB: 157*; HCV NS3h conf: 55*; SSB FP counter: 82*; Cy5 SSB fluor CB: 1.1; Cy5 fluor confirm: 0.95

What do the screens show for `O=c1c2c(nc3cc(-c4cccs4)[nH]n13)CCCC2`?
Cy5 interf NS3h: 0.95; NS3h inh CB: -6

Results for O=C(CC1S/C(=N/N=C\c2ccccc2)NC1=O)Nc1ccc(C(=O)O)cc1 (stereo not given) ?
Cy5 interf NS3h: 1.1; NS3h inh CB: 128*; HCV NS3h conf: 53*; SSB FP counter: 101*; Cy5 SSB fluor CB: 0.87; Cy5 fluor confirm: 0.78*

How did O=C1/C(=C/c2cccc(Br)c2)SC(=S)N1CCCC(=O)N1CCCc2ccccc21 do in these assays?
Cy5 interf NS3h: 1.1; NS3h inh CB: 3

What do the screens show for `CCC1=NN(C(=O)c2cccc(O)c2)C(O)(c2ccncc2)C1` (stereo not given)?
Cy5 interf NS3h: 1; NS3h inh CB: -4

How did O=C1C=CC(=O)N1c1ccc(OC(F)F)cc1 do in these assays?
Cy5 interf NS3h: 0.82; NS3h inh CB: 46*; HCV NS3h conf: 33; SSB FP counter: 9; Cy5 SSB fluor CB: 0.94; Cy5 fluor confirm: 0.86

How did COC(=O)c1c(C)oc2cc(Br)c(OC)cc12 do in these assays?
Cy5 interf NS3h: 0.98; NS3h inh CB: 17

What do the screens show for `O=C(/C=C/c1cccc(C(F)(F)F)c1)Nc1cccc2cccnc12`?
Cy5 interf NS3h: 1; NS3h inh CB: 8

Results for CC1(C)CC(=O)C2=C(C1)OC1=C(C(=O)CC(C)(C)C1)C2c1cccc([N+](=O)[O-])c1 ?
Cy5 interf NS3h: 1; NS3h inh CB: 15

What do the screens show for `Cc1ccc(N2NC(=O)/C(=C\c3ccc4c(c3)OCO4)C2=O)cc1`?
Cy5 interf NS3h: 0.9; NS3h inh CB: 14

How did Cc1ccc(N2C(=O)C(Cl)=C(N3CCN(c4ccccc4)CC3)C2=O)c(C)c1 do in these assays?
Cy5 interf NS3h: 1.1; NS3h inh CB: 14

What do the screens show for `CN(C)c1ccc(N2C(=O)C=CC2=O)cc1`?
Cy5 interf NS3h: 0.96; NS3h inh CB: 65*; HCV NS3h conf: 43; SSB FP counter: 16; Cy5 SSB fluor CB: 1; Cy5 fluor confirm: 0.76*

What do the screens show for `COc1cccc(NC2=NS(=O)(=O)c3cc([N+](=O)[O-])ccc32)c1`?
Cy5 interf NS3h: 1; NS3h inh CB: -1

Results for CCCc1cc(=O)n2[nH]c(-c3ccc(F)cc3)cc2n1 ?
Cy5 interf NS3h: 0.87; NS3h inh CB: 0

What do the screens show for `Cc1nc2cc(-c3ccco3)[nH]n2c(=O)c1C`?
Cy5 interf NS3h: 0.77*; NS3h inh CB: 9

Results for CS(=O)(=O)N(CC(=O)N1CCOCC1)c1ccccc1Br ?
Cy5 interf NS3h: 0.95; NS3h inh CB: -3

What do the screens show for `CCn1c(C)[n+](CC)c2ccc([N+](=O)[O-])cc21`?
Cy5 interf NS3h: 0.98; NS3h inh CB: -3

Results for COc1ccc2c(c1)C1C=CCC1C(C(=O)O)N2 (stereo not given) ?
Cy5 interf NS3h: 1.2; NS3h inh CB: 84*; HCV NS3h conf: 59*; SSB FP counter: 108*; Cy5 SSB fluor CB: 1.5*; Cy5 fluor confirm: 0.94
